Source: PubChem (Sanford-Burnham Center for Chemical Genomics)
An excerpt weighted towards active compounds, which were near 2% of everything screened.
PfGluPho inh: PfG6PD (Plasmodium falciparum) enzyme inhibition | PfGluPho enzyme, NADPH resazurin-diaphorase fluorescence | inhibition, % at 20 µM | hit rate 0.78% among 350,000;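 active means inhibition reaching at least a set limit at 20 µM in the primary screen, cut at about 59% in these data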;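 further: 0% = DMSO wells with substrate and 100% = DMSO wells lacking glucose-6-phosphate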
NPR1 activator: GC-A (human) enzyme activation. P16066. HEK293 GC-A cells, cGMP TR-FRET, EC30 ANP; 0% at EC30 ANP, 100% saturating ANP. activation, % at 10 µM. hit rate 0.14% among 370,000. AID 1671463; in the data active means activation above about 40%
APOBEC3G inh: APOBEC3G (human) deaminase inhibition; inhibition, % at 20 µM; AID 493012; recombinant A3G, ssDNA deamination FAM/TAMRA fluorescence; Q9HC16; hit rate 0.28% among 330,000;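 active means inhibition of at least 40% at 20 µM, with no more than 30% in the related APOBEC3A deaminase screen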;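 further: plate controls were DMSO wells with A3G for no effect and wells lacking A3G enzyme for full effect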
Target sequence (Q9HC16 whole entry, looked up): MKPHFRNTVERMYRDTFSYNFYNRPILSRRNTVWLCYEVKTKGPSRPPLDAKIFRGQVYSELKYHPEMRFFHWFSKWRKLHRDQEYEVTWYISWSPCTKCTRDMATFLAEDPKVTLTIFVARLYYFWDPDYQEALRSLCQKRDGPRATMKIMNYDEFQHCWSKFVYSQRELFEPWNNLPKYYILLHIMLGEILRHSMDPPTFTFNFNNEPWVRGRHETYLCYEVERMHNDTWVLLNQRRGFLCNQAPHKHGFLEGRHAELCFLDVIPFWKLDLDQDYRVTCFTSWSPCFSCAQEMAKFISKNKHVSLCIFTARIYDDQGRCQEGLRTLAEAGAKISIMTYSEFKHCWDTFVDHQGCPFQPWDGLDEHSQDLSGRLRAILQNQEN
APOBEC3A inh: human APOBEC3A DNA deaminase inhibition; inhibition, % at 20 µM; recombinant A3A, FAM/TAMRA ssDNA deamination fluorescence; hit rate 0.41% among 330,000;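 active means at least 40% inhibition at 20 µM here, with at most 30% in a related deaminase screen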;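 further: plate controls were A3A with DMSO for no effect and wells lacking A3A enzyme for full effect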
Target sequence (P31941 whole entry, looked up): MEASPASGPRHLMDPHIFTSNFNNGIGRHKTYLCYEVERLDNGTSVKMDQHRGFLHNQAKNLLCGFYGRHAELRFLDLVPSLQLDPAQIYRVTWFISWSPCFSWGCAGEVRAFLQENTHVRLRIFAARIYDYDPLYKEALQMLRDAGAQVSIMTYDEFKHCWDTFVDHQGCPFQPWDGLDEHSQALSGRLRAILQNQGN
Neddylation inh: blocks human cullin neddylation; inhibition, % at 25 µM; hit rate 0.58% among 360,000; TR-FRET cullin neddylation, biochemical; P61081+Q13564; in the data active means inhibition above about 36%
GC-B act: GC-B (human) receptor activation. HEK293-GC-B cells, CNP EC30, cGMP TR-FRET; 0% at EC30 CNP, 100% saturating CNP. activation, % at 10 µM. hit rate 0.11% among 370,000. AID 1920062;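 active means activation at 10 µM reaching about 35% in either raw or pattern-adjusted values, limit read from the data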
PfGluPho conf: PfG6PD inhibition, single-dose confirmed | shares compounds with PfGluPho inh | recombinant PfGluPho, NADPH-diaphorase-resazurin fluorescence | inhibition, % at 20 µM | hit rate 34% among 2,400 | AID 504753;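 active means inhibition of at least 50% at 20 µM in any single replicate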;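 further: 0% = DMSO with substrate and 100% = DMSO lacking glucose-6-phosphate substrate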
Diaphorase 10uM: inhibits diaphorase or oxidizes, flagging false PfG6PD hits; shares compounds with PfGluPho inh; diaphorase-coupled resazurin reduction, fluorescence, NADPH 10 uM; inhibition, % at 20 µM; hit rate 39% among 820;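 active means average inhibition reaching 50% or more with the compound at 20 µM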;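 further: resorufin red fluorescence formed as diaphorase reduces resazurin using NADPH; 0% = DMSO with enzyme and 100% = DMSO without enzyme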
Diaphorase 30uM: counter-screen for P. falciparum G6PD inhibitors: diaphorase inhibitors, oxidizers | Diaphorase/resazurin coupled assay, resorufin fluorescence, 30 uM NADPH | hit rate 29% among 820 | AID 504863 | shares compounds with PfGluPho inh | inhibition, % at 20 µM;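 active means inhibition averaging 50% or more, tested at 20 µM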;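 further: 0% = DMSO with enzyme and 100% = DMSO wells lacking diaphorase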
* = called active by the depositor; x = no result shown; ! = not confirmed by another sample.

SMILES	PfGluPho inh	NPR1 activator	APOBEC3G inh	APOBEC3A inh	Neddylation inh	GC-B act	PfGluPho conf	others
N#CCC[C@@H]1CC[C@]2(CCCN(C(=O)c3ccco3)C2)O1	x	3	x	x	x	4	x
COCCCNC(=O)[C@@H](Cc1ccccc1)NC(=O)[C@H]1O[C@@H](n2ccc(=O)[nH]c2=O)[C@H](O)[C@@H]1O	x	3	x	x	x	-3	x
O=C(NCCCO)c1ccc2nc(-c3ccco3)c(-c3ccco3)nc2c1	75*	0	x	x	5	1	-7
O=C(CN(Cc1ccc(Br)cc1)S(=O)(=O)c1ccccc1)NCc1cccnc1	63*	-2	2	1	4	0	27
CN(C(=S)NC(=O)C1CC1)c1ccc(O)cc1	60*	-1	-1	-3	12	-1	-1
COCCN1C=C2C(=O)C(C)(OC(=O)CCC(=O)OC)C(=O)C(Br)=C2C=C1c1ccc(OC)cc1 (stereo unspecified)	94*	x	-5	-2	-20	x	44
CCCSc1nc2c([nH]1)c(=O)n(C)c(=S)n2C	21	0	x	x	-3	-1	x
O=C(NCc1cccs1)C1CCN(S(=O)(=O)c2ccc([N+](=O)[O-])cc2)CC1	x	4	x	x	x	-3	x
COc1ccc(-c2nnc(SCC(=O)N/N=C\C=C/c3ccco3)n2-c2ccc(C)cc2)cc1	x	-10	x	x	x	-1	x
COc1ccc(-c2ccc3c(n2)CCCN3Cc2ccccc2C(F)(F)F)cc1	x	0	x	x	x	-3	x
O=C(NCCc1c[nH]c2ccccc12)OCc1cn(-c2ccc(F)cc2)nn1	x	3	x	x	x	0	x
Cc1nnc(N/N=C\c2ccc(-c3cccc(C(=O)O)c3)o2)n1N	71*	-4	1	8	31	1	52*	Diaphorase 10uM=25;Diaphorase 30uM=18
Cc1cc(N2CCN(C(=O)OC(C)(C)C)C[C@H]2C)ccc1N1CCS(=O)(=O)CC1	x	0	x	x	x	2	x
C=CCN(C)CC#Cc1ccc(C)cc1	x	3	x	x	x	-10	x
CCOC(=O)c1cc2c(=O)n3cccc(C)c3nc2n(Cc2ccco2)c1=NC(=O)c1cccnc1	60*	6	x	x	x	-1	-1
CCOC(=O)C1=C(C)Nc2ncnn2C1c1ccc(N(C)C)cc1 (stereo unspecified)	61*!	-6	-1	2	7	-3	29
COc1ccc(NC(=O)c2ccc(NC(=O)CN3CCN(c4ccccc4O)CC3)cc2)cc1	12	-4	x	x	3	-3	x
COc1ccc(C(=O)c2c(C(F)(F)F)oc3c2C(=O)c2ccccc2C3=O)cc1	76*	x	8	-4	-46	x	35*	Diaphorase 10uM=28;Diaphorase 30uM=32
COc1ccc(Br)cc1/C=N/NC(=O)CNC(=O)C1COc2ccccc2O1 (stereo unspecified)	119*	0	-1	1	-10	-3	103*	Diaphorase 10uM=97*;Diaphorase 30uM=77*
S=c1[nH]c2cc3c(cc2[nH]1)OCCO3	19	-8	17	-4	5	-6	x
Cc1ccc(OCCCn2cc(C#N)c3ccccc32)cc1	68*	-5	0	-1	9	-5	8
COc1cc(C(=O)O/N=C2\C=CC(=O)C=C2C)cc(OC)c1OC	67*	-3	-11	1	x	-2	63*	Diaphorase 10uM=27;Diaphorase 30uM=15
CN(Cc1cn(Cc2ccccc2)nn1)S(=O)(=O)c1ccc(F)cc1Br	x	1	x	x	x	6	x
Cc1ccc(-n2nc(C(=O)N3CCOCC3)cc2-c2ccc(Cl)cc2)cc1	60*	-9	6	0	4	-4	35
COc1ccc2c(C(=O)NCCCCO)c(-c3ccc(S(C)(=O)=O)cc3)sc2c1	-13	2	-11	-5	21	5	x
SMILES	PfGluPho inh	NPR1 activator	APOBEC3G inh	APOBEC3A inh	Neddylation inh	GC-B act	PfGluPho conf	others
COc1ccc(CC2=CC(=O)c3ccccc3C2=O)cc1	85*	14	2	-3	0	16	9
COc1ccc(-c2nc(N)ncc2-c2ccccc2OC)c(O)c1	74*	-20	-6	-4	-7	-4	34
CC(=NNC(=S)N1CCN(c2ccccn2)CC1)c1nccs1	93*	x	x	x	-27	x	57*	Diaphorase 10uM=-3;Diaphorase 30uM=4
Cc1ccc(C(=O)c2c(C)oc3c2C(=O)C(=O)c2ccccc2-3)cc1	107*	x	-9	-2	-35	x	92*	Diaphorase 10uM=92*;Diaphorase 30uM=98*
CN(C(=O)[C@H]1O[C@@H](n2cnc(C(N)=O)n2)[C@H](O)[C@@H]1O)c1ccccc1	x	1	x	x	x	4	x
COC(=O)[C@@]1(C(C)C)N=C(c2cc(OC)c(OC)c(OC)c2)[C@]2(O1)C(=O)N(Cc1cn(Cc3ccccc3)nn1)c1ccc(F)cc12	x	-29	x	x	x	-21	x
Cc1ccc(C2(c3ccc(C)cc3)CC2C(=O)Nc2ccc([N+](=O)[O-])cc2O)cc1 (stereo unspecified)	93*	11	1	5	0	-1	19
C=CCc1c(C)[nH]c2c(OC)cccc2c1=S	62*	-5	-5	-6	24	-2	36
Cc1ccc(Cc2c(-c3ccc(F)cc3)nc3cc(C)ccn23)cc1	71*	21	x	x	16	29	-11
CN(C)C=Nc1ccc(Cn2cnc3nc4ccc(Cl)cc4cc3c2=O)cc1	x	7	x	x	x	-9	x
CCOc1ccccc1NC(=O)CSc1nnc(-c2cnccn2)n1CC	73*	-3	-2	3	-1	-2	48
CCOC(=O)[C@@]12CCCC=C1N(CCc1ccc(Cl)cc1)C(=O)[C@H]2CC(=O)NCC1CCCCC1	x	0	x	x	x	10	x
COc1ccccc1-c1cc(C(=O)NCCN2CCOCC2)no1	1	1	-7	-3	15	5	x
CC(=O)N=Cc1c(C)c(C#N)c(=O)n(C)c1O	39	0	-3	-1	4	1	x
O=C(COc1ccc(Cl)cc1)N1N=C(c2cccs2)CC1c1ccco1 (stereo unspecified)	6	1	x	x	6	-1	x
COc1ccc(-c2ccc3c(N)c(C(=O)c4cccc(OC)c4)sc3n2)cc1	-13	-5	-1	3	38	2	x
CCOC(=O)CC[C@@H]1CC[C@]2(CCCN(C(=O)C3CCCC3)C2)O1	x	3	x	x	x	2	x
O=C1c2ccccc2C(Nc2ccc3c(c2)OCO3)N1Cc1ccco1 (stereo unspecified)	61*	41*	16	3	2	-2	39
CN1CCc2c(sc(/N=C/c3c[nH]c4ccccc34)c2C(N)=O)C1	67*	3	-4	-1	8	-4	-2
COc1cc(SC)ccc1C(=O)Nc1ccccn1	33	-2	1	-9	-38	-6	x
S=C(Nc1cccc(Cl)c1)OCCN1CCCC12CCC(c1ccccc1)CC2 (stereo unspecified)	x	-1	x	x	x	-3	x
